From PubChem
Pf growth 48h – P. falciparum growth inhibition at 48 hours (one generation). P. falciparum luciferase growth in erythrocytes, 48 h. Potency, µM (titrated, usually from 28.7 µM), for the others: top-dose activity change, negative = inhibition, hits mostly inhibitors. 310,000 tested, 5.9% active; note: potency is the fitted concentration of half-maximal effect; % is set by controls: 0 for no effect and ±100 for the full control effect
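Compounds are pin-transferred into medium, infected erythrocytes (2% hematocrit, 0.1% parasitemia final) are added, and plates sit one parasite generation at 37 C in 5% CO2. Detection reagent is then added and luminescence measured.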
Cycloheximide cs – counter-screen hit for Shiga toxin inhibitors, cycloheximide; cell reporter, cycloheximide protein synthesis inhibition counterscreen; max response, %; 300,000 tested, 12% active; AID 2314; in the data active = max response mostly above about 13%, no sharp cut-off; inactive = mostly below about 14%; note: read at 38.3 µM for the half of the compounds with a filed dose; 0% is about no effect
Shiga inhibitor – Shiga toxin inhibition | inhibition, % at 38.7 µM | 290,000 tested, 9.2% active | Vero cells, Shiga toxin protein synthesis inhibition reporter | AID 2315; in the data active = inhibition mostly above about 28%, no sharp cut-off; inactive = mostly below about 43%; note: 0% is about no effect
NS1 inh – blocks influenza NS1 protein function | Potency, µM (titrated, usually from 46.1 µM), inactives show at the highest dose activity, positive = more growth | 270,000 tested, 0.4% active | AID 2326; calls by dose curve; note: potency is the fitted concentration of half-maximal effect; actives are rising curves; nearly all actives have a fitted effect of over 50% in size
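S. cerevisiae expressing influenza A NS1, grown in glucose, washed, then diluted 1:100 into pH 6.0 -URA galactose medium with 23 nl compound. Growth recovery read as OD600; NS1-free strain serves as control.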
Pf growth 96h – P. falciparum growth inhibition at 96 hour, primary screen for plastid delayed-death inhibitors | P. falciparum luciferase reporter growth, 96 h | Potency, µM (series often up to 28.7 µM), inactives show at the highest dose activity change, negative = inhibition, usual class: inhibitors | 320,000 tested, 6.9% active; note: potency is the fitted concentration of half-maximal effect; % is set by controls: 0 for no effect and ±100 for the full control effect
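P. falciparum expressing integrated firefly luciferase, in erythrocytes at 2% hematocrit, 0.05% parasitemia, incubated with compounds 96 h at 37 C, 5% CO2. Growth inhibition read as loss of luminescence; two-generation exposure targets delayed-death apicoplast inhibitors.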
FBPA Giardia inh – inhibitors of Giardia lamblia fructose-1,6-bisphosphate aldolase. purified Giardia FBPA. 290,000 tested, 0.71% active. A8B2U2. Potency, µM (series often up to 59.6 µM), for the others: top-dose activity, negative = inhibition, most hits filed as inhibitors. AID 2451; note: potency is the fitted concentration of half-maximal effect; % is set by controls: 0 for no effect and ±100 for the full control effect; nearly all actives have a fitted effect of over 55% in size
Target sequence (A8B2U2 whole entry, looked up): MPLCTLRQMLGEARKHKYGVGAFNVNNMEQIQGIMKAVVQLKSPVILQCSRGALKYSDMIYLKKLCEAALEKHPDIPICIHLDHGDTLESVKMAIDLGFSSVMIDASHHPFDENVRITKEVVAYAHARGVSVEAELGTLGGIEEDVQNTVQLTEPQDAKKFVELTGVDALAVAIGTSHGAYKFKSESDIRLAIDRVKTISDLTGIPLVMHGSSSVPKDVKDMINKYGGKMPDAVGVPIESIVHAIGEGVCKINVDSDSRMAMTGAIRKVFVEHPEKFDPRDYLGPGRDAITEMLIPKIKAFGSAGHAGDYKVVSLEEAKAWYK
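Giardia FBPA (40 nM reagent) was preincubated 10 min at RT with compound (up to 57.5 uM final), then substrate plus GAPDH/TPI/NAD/arsenate coupling system with diaphorase/resazurin was added; resorufin fluorescence (525/598 nm) was read after 20 min.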
The depositor's hits bear a star; [ ] = dose if it differs, or a comment. Compounds with a hit are over-represented: about 21% of the library has one in this group of screens. Unless noted, calls come from the whole dose curve; as a rule, active = well fitted curve in the direction sought with a large enough effect; inconclusive = small, poorly fitted or top-dose-only effect, or another doubt; inactive = no such curve, though single readings can be large; an effect the other way counts as inactive or inconclusive.

What do the screens show for `O=C1/C(=C/c2ccncc2)CCc2ccccc21`?
Pf growth 48h: inconclusive; Cycloheximide cs: 34.3*; Shiga inhibitor: 55.6*; NS1 inh: -7.9%; Pf growth 96h: 54.9%; FBPA Giardia inh: -0.5%

Results for CCCOP(=O)(O)c1c([N+](=O)[O-])cc(C(F)(F)F)cc1[N+](=O)[O-] (tested in a mixture with another compound) ?
Cycloheximide cs: 14.3*; Shiga inhibitor: 42.0; NS1 inh: 15.3%; Pf growth 96h: -9.5%; FBPA Giardia inh: -2.2%

Results for CC(=O)Oc1ccc(C(=O)Nc2cccnc2)cc1 ?
Pf growth 48h: 1.3%; Cycloheximide cs: -2.6; Shiga inhibitor: 20.9; NS1 inh: 7.5%; Pf growth 96h: 57.6%; FBPA Giardia inh: 6.0%

How did C/C(CC(=O)NC12CC3CC(CC(C3)C1)C2)=N\NC(=O)c1cnccn1 do in these assays?
Pf growth 48h: 25.4%; Cycloheximide cs: 7.2; Shiga inhibitor: 20.2; Pf growth 96h: inconclusive; FBPA Giardia inh: -19.7%

Results for COc1ccccc1N1CCN(C(=O)c2cc3c(=O)n(C)c4ccccc4c3n2C)CC1 ?
Cycloheximide cs: -2.0; Shiga inhibitor: -7.7; NS1 inh: -36.0%; Pf growth 96h: 7.38µM*; FBPA Giardia inh: -21.9%

Results for COc1ccc(CCNC(=O)CSc2nc(C)nc3sccc23)cc1OC ?
Pf growth 48h: -6.2%; Cycloheximide cs: -1.2; Shiga inhibitor: -2.6; NS1 inh: -0.4%; Pf growth 96h: -5.9%; FBPA Giardia inh: -1.3%

Results for Cc1c(C(=O)NCc2ccccn2)sc2nc(-c3ccc(F)cc3)cn12 ?
Pf growth 48h: inconclusive; Cycloheximide cs: 0.7; Shiga inhibitor: 8.9; NS1 inh: -10.8%; Pf growth 96h: inconclusive; FBPA Giardia inh: -3.8%

How did Cc1ccc(-c2nnc(CSc3nncn3N)o2)cc1 do in these assays?
Pf growth 48h: 34.4%; Cycloheximide cs: 19.3*; Shiga inhibitor: 35.0; NS1 inh: 3.2%; Pf growth 96h: 40.0%; FBPA Giardia inh: 4.0%

What do the screens show for `CCCn1c(-c2ccccc2)nc2c(=O)n(C)c(=O)[nH]c21`?
Pf growth 48h: 73.7%; Cycloheximide cs: -4.2; Shiga inhibitor: -19.0; NS1 inh: 2.8%; Pf growth 96h: 19.3%; FBPA Giardia inh: -10.5%

How did CCOc1ccc(S(=O)(=O)NCCC(=O)NCCOc2ccccc2)cc1 do in these assays?
Pf growth 48h: inconclusive; Pf growth 96h: -5.9%

How did CC(=O)c1c(C)[nH]c(C(=O)CN2CCN(S(=O)(=O)c3ccccc3)CC2)c1C do in these assays?
Pf growth 48h: 13.0%; Pf growth 96h: 15.9%

Results for COc1ccc(C(C(=O)NC2CCCCC2)N(C(=O)c2sc(C)nc2C)c2ccc(C(C)=O)cc2)cc1 (stereo unspecified) ?
Pf growth 48h: inconclusive; Cycloheximide cs: -3.9; Shiga inhibitor: 3.1; NS1 inh: inconclusive; Pf growth 96h: 9.28µM*; FBPA Giardia inh: -7.4%

What do the screens show for `CC[C@H](C)[C@H](NC(=O)[C@H](Cc1ccc(O)cc1)NC(=O)[C@@H](NC(=O)[C@H](CCCNC(=N)N)NC(=O)[C@@H](N)CC(=O)O)C(C)C)C(=O)N[C@@H](Cc1cnc[nH]1)C(=O)N1CCC[C@H]1C(=O)N[C@@H](Cc1ccccc1)C(=O)N[C@@H](Cc1cnc[nH]1)C(=O)N[C@@H](CC(C)C)C(=O)N[C@@H](CC(C)C)C(=O)N[C@H](C(=O)N[C@@H](Cc1ccc(O)cc1)C(=O)N[C@@H](CO)C(=O)O)C(C)C`?
Cycloheximide cs: -4.8; Shiga inhibitor: 1.8; FBPA Giardia inh: -2.6%

What do the screens show for `COc1cccc(-c2noc(C(C)n3nc(C)c([N+](=O)[O-])c3C)n2)c1` (stereo unspecified)?
Pf growth 48h: 3.7%; Cycloheximide cs: 17.9*; Shiga inhibitor: 8.8; NS1 inh: -3.4%; Pf growth 96h: -11.0%; FBPA Giardia inh: -1.5%

What do the screens show for `O=c1c(-c2cccs2)nc2cncnc2n1Cc1ccc(F)cc1`?
FBPA Giardia inh: 10.3%

How did CCOc1ccc2nc(N=NC3=C(O)CC(C)(C)CC3=O)sc2c1 do in these assays?
Pf growth 48h: 92.1%; Cycloheximide cs: 6.0; Shiga inhibitor: 34.2; NS1 inh: 3.4%; Pf growth 96h: 79.3%; FBPA Giardia inh: -10.1%

How did COc1ccc(NC(=O)CSc2nnc(CC(=O)Nc3ccc(F)cc3)n2C)cc1 do in these assays?
Pf growth 48h: 23.2%; Cycloheximide cs: -2.8; Shiga inhibitor: 2.9; NS1 inh: 1.2%; Pf growth 96h: 2.0%; FBPA Giardia inh: 4.8%

What do the screens show for `O=C(Cn1cc([N+](=O)[O-])cn1)NC1CCCCCC1`?
Pf growth 48h: 26.9%; Cycloheximide cs: -3.2; Shiga inhibitor: -13.3; NS1 inh: 2.2%; Pf growth 96h: 47.8%; FBPA Giardia inh: -10.7%

What do the screens show for `Cc1c(/N=C(\[O-])Nc2ccc(Br)cc2)sn[n+]1C`?
Pf growth 48h: 148.9%; Cycloheximide cs: 47.1*; Shiga inhibitor: 94.5*; NS1 inh: -1.0%; Pf growth 96h: 316.9%; FBPA Giardia inh: 3.5%

How did Cc1cccc(-c2nnc(N)s2)c1 do in these assays?
Pf growth 48h: 12.6%; Cycloheximide cs: 7.2; Shiga inhibitor: 21.2; NS1 inh: -10.7%; Pf growth 96h: 63.4%; FBPA Giardia inh: -3.9%

Results for C/C(Cn1nnc([N+](=O)[O-])n1)=N\NC(=O)c1ccccc1Cl ?
Pf growth 48h: 7.38µM*; Cycloheximide cs: 22.3*; Shiga inhibitor: 27.3; NS1 inh: inconclusive; Pf growth 96h: 9.28µM*; FBPA Giardia inh: inconclusive

What do the screens show for `O=C(N/N=C/c1ccc2c(c1)OCO2)c1ccn(Cc2ccc(Cl)cc2)n1`?
Pf growth 48h: 4.1%; Cycloheximide cs: 10.3; Shiga inhibitor: 23.0; NS1 inh: 1.6%; Pf growth 96h: inconclusive

Results for Cc1cccn2c(=O)nc(SCC(=O)N3N=C(c4cccs4)CC3c3ccc(F)cc3)nc12 (stereo unspecified) ?
Pf growth 48h: 8.28µM*; Pf growth 96h: 3.7µM*

What do the screens show for `COCCNc1nc2nonc2nc1N1C[C@H]2CC[C@H]1C2`?
Pf growth 48h: 11.7%; Cycloheximide cs: 0.8; Shiga inhibitor: -13.0; NS1 inh: 0.1%; Pf growth 96h: 10.4µM*; FBPA Giardia inh: 1.2%

Results for O=C(CSc1ccc(Cl)cc1)Nc1cccc(-c2nc3ccccc3[nH]2)c1 ?
Pf growth 48h: 3.7µM*; Cycloheximide cs: 7.4; Shiga inhibitor: -1.0; NS1 inh: -2.1%; Pf growth 96h: inconclusive; FBPA Giardia inh: 5.6%

What do the screens show for `O=C(NCc1ccccc1)NCc1cccs1`?
Pf growth 48h: 73.2%; Cycloheximide cs: 22.4*; Shiga inhibitor: 41.5*; NS1 inh: -1.3%; Pf growth 96h: inconclusive; FBPA Giardia inh: -0.4%

How did Cc1cccc(OCc2nc3ccccc3c(=O)n2N)c1 do in these assays?
Pf growth 48h: 48.5%; Cycloheximide cs: 47.1*; Shiga inhibitor: 72.1; NS1 inh: -63.5%; FBPA Giardia inh: 3.1%
